Screens deposited in PubChem BioAssay by Broad Institute.
AF4-AF9 inh = inhibitors of human MLL-AF4/AF9 interaction | AlphaScreen, biotin-AF4 peptide binding to FLAG-AF9 | P42568 | 350,000 compounds, 0.47% hits | AID 651704 | inhibition, % at 10 µM;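 active = every replicate reaching a set inhibition limit, whatever the replicate mean, cut at about 25% in these data; inconclusive = mean inhibition reaches that limit but some replicates miss it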;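 also: 0% = plate neutral control median and 100% = total signal loss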
Target sequence (P42568 whole entry, looked up): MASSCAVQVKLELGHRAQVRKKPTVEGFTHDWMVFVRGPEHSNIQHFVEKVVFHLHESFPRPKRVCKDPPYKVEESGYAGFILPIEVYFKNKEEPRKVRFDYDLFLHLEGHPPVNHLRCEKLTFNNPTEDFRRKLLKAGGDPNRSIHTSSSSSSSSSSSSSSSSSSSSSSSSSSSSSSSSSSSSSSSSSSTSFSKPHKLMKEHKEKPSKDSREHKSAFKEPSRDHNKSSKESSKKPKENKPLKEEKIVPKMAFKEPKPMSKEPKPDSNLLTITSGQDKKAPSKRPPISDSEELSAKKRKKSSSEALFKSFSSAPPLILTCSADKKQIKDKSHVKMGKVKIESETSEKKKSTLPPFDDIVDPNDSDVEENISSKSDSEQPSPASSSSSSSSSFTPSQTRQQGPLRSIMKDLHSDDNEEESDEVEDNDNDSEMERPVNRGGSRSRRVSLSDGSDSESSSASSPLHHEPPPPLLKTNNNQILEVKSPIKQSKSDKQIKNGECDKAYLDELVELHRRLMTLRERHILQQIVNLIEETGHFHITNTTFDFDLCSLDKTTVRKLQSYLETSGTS
MITF act = MITF TRPM1 promoter activation in melanoma cells | SK-MEL-5 TRPM1-promoter luciferase, 24 h; % of positive control, neutral wells = 0 | activation, % at 12.5 µM | 300,000 compounds, 0.75% hits | AID 588334;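 active = mean activation of at least 80% with every replicate also reaching 80%; inconclusive = mean reaches 80% but some replicate falls short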;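 also: 0% = neutral control wells and 100% = parthenolide positive control wells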
esBAF inh = blocks esBAF chromatin remodeling in mouse ES cells; Bmi1-luciferase knock-in reporter, 24 h; 100% = twice the neutral-well signal; reporter increase, % at 12.5 µM; 350,000 compounds, 2% hits; AID 602393; in the data active = activation above about 40%; inconclusive = no clear call, values can overlap the other calls;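 also: 0% = median of the plate's neutral control wells and 100% = double that signal; a rise in the Bmi1 reporter signal indicates esBAF inhibition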
rRNA inh HTS = inhibits bacterial ribosomal RNA function over humanized ribosomes; 350,000 compounds, 1.6% hits; GFP signal change (wild-type ribosome), % (test concentration not listed); E. coli WT GFP vs humanized-ribosome RFP mutants, fluorescence, 24 h; stronger effect = lower value; DMSO median 0, no signal -100;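 active = significant combined selectivity score with lowered wild-type GFP, culture density cut under 30%, mutant RFP and density less affected; inactive = any of these conditions unmet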
Wnt act = Wnt/beta-catenin pathway activation; Wnt/beta-catenin reporter cell assay, activator, plate reader; activation, % at 9.35 µM; 300,000 compounds, 1.2% hits; in the data active = activation above about 30%, passing the limit was not always enough; inconclusive = no clear call, values can overlap the other calls;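 also: 0% = neutral control wells and 100% = positive control wells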
AID977621 = wild-type E. coli growth inhibition versus H69 humanized strain – H69 mutant RFP, wild-type GFP, cherry-pick, dose response. fluorescence, 24 h. shares compounds with rRNA inh HTS. 1,900 tested, under 10 active. AID 977621. activity change, negative = inhibition at 50 µM;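 active = Wild-type ribosome reporter drop at least double the humanized mutant ribosome reporter drop, growth loss under a set limit; inconclusive = no clear call, values can overlap the other calls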;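 also: wild-type GFP and H69 mutant RFP strains grown together 50/50 in each well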
AID977628 = E. coli growth inhibition, wild-type GFP versus h24 humanized RFP strain, dose response, h24 mutant RFP vs wild-type GFP, cherry-pick; shares compounds with rRNA inh HTS; 1,900 tested, under 10 active; E. coli WT GFP strain growth, fluorescence, 24 h; activity change, negative = inhibition at 50 µM;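 active = compound lowering the normal-ribosome reporter at least twice as much as the humanized-ribosome reporter, growth loss under a set limit; inconclusive = no clear call, values can overlap the other calls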;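 also: wild-type GFP and h24 humanized RFP strains co-cultured 1 to 1 per well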
An asterisk follows results filed as active; ? = inconclusive; / = no result shown; ! = not confirmed by another sample. Sampled rows, rich in hits. Any-hit rate of the full collection: about 3.7%.

SMILES	AF4-AF9 inh	MITF act	esBAF inh	rRNA inh HTS	Wnt act	AID977621	AID977628
Cc1cccc(-c2ccc([C@@H]3[C@@H](CO)N4CCCCN(S(=O)(=O)c5ccccc5C)C[C@H]34)cc2)c1	5	/	/	-30	/	-5	-4.3
C[C@@H]1CN([C@H](C)CO)C(=O)Cc2cc(N(C)C)ccc2O[C@H]1CN(C)Cc1ccccc1	2	/	-7	4	/	/	/
Cc1ccc(C#CC[N+](C)(C)CC#Cc2ccccc2)cc1	3	-5	/	-54*	-2	/	?
O=[N+]([O-])c1ccccc1N=Nc1ccc(O)cc1O	2	/	35	-3	3	/	/
CC1CCC2(CC1)SCC(=O)N2c1ccc(F)cc1 (stereo not given)	/	/	-3	-19*	10	-3	-8.2
CN(Cc1ccc(Cl)s1)C(=O)CNC(=O)CNC(=O)c1ccc(Cl)cc1Cl	-2	-4	-2	-27*	-2	/	-5.2
C[C@H]1CCCCO[C@H](CN(C)C(=O)CCCN(C)C)[C@@H](C)CN([C@@H](C)CO)C(=O)c2cc(NC(=O)Nc3cccc4ccccc34)ccc2O1	-3	/	-4	0	/	?	11
Cc1cccc(-c2ccc([C@@H]3[C@@H](CO)N4CCCCN(S(=O)(=O)c5ccccc5C)C[C@@H]34)cc2)c1	0	/	/	2	/	-5.1	-2.2
COc1cccc2c1Oc1cc([N+](=O)[O-])cc(N(C)C(C)=O)c1C=C2	7	-21	-1	-17*	-1	/	?
NC(=S)N/N=C/c1ccc(-c2ccccc2)o1	13	18	/	3	3	/	/
O=c1c2ccccc2nc(SCc2ccccc2)n1CC1CCCO1 (stereo not given)	-7	-6	/	-21*	-1	-12	-18
COc1ccc(/C=C/C(=O)Nc2ccc(N3CCOCC3)cc2)cc1	/	-3	/	/	/	/	/
O=C(COC(=O)c1ccc(O)cc1)NC(=O)NCc1ccccc1	2	-10	0	0	-1	/	/
CCOC(=O)C1=C(C)N(CCCCCC(=O)O)C(=O)NC1c1cccc([N+](=O)[O-])c1 (stereo not given)	3	-3	0	3	-3	/	/
C=CCNC(=O)c1ccccc1CCc1ccccc1	-1	10	-8	-26*	-2	4.9	-3.4
O=C(O)CC(CC(=O)Nc1ccc2ccccc2n1)c1ccccc1 (stereo not given)	-3	1	/	-20*	-3	-3.8	-1.7
CCOc1ccc2nc(SCC(=O)Nc3ccc4c(c3)OCCO4)[nH]c2c1	/	12	19	/	0	/	/
CC(=O)Oc1c(Cl)cc(N(C(C)=O)S(=O)(=O)c2ccccc2)c2ccccc12	-2	/	/	-37*	1	?	/
N#Cc1ccc(-c2ccc(C3[C@H]4CNC[C@@H]3N4S(=O)(=O)c3ccc(-c4ccccc4)cc3)cc2)cc1 (stereo not given in full)	0	/	/	-18*	/	-5.4	/
COC(=O)c1ccc2nc(-c3ccco3)c(Cc3ccc(C)cc3)n2c1	1	/	0	-29*	-2	-6.3	?
O=C(CCN1C(=O)/C(=C/c2ccccc2Cl)SC1=S)N1CCCC1	-1	-39	13	1	3	/	/
Cc1cccc(S(=O)(=O)Nc2ccc(-c3cn4ccccc4n3)cc2)c1	7	6	/	-32*	6	?	/
Cc1onc(-c2c(Cl)cccc2Cl)c1C(=O)Nc1ccc(Cl)cn1	/	/	/	-20*	-1	-0.98	-3
c1ccc(Cc2nc3ccccc3s2)cc1	-2	-6	29	-18*	21	/	-12
O=C(Cc1ccc(Cl)cc1)c1ccc(O)cc1	2	73	/	-37*	1	-3.6	?
SMILES	AF4-AF9 inh	MITF act	esBAF inh	rRNA inh HTS	Wnt act	AID977621	AID977628
O=C(Nc1cc2c(cc1Br)OCCCO2)c1cccnc1	0	10	-4	4	5	/	/
COc1ccc(-c2ccc3ccccc3n2)cc1OC	-6	100*	/	-34*	31*	/	?
C[C@@H]1CN([C@@H](C)CO)C(=O)c2cc(NC(=O)Nc3cccc4ccccc34)ccc2O[C@@H](C)CCCCO[C@H]1CN(C)C(=O)CCCN(C)C	18	/	0	1	/	/	?
Nc1ccccc1C#CC(=O)c1ccccc1	2	-92	-78	-23*	-11	/	?
Cc1ccc(NC(=O)COC(=O)CCNS(=O)(=O)c2c(Cl)cccc2Cl)cc1	2	11	-10	-14*	-2	3.4	-8.1
O=Cc1ccc(OCc2ccc3c(c2)OCO3)cc1	1	/	3	2	16	/	/
CC(c1ccc(F)cc1)n1c(-c2ccc3ccccc3n2)n[nH]c1=S (stereo not given)	-2	-6	4	-32*	2	-4.7	/
CN1OC[C@@H]2CN(C(=O)c3ccco3)[C@H](c3ccc(-c4ccc(C#N)cc4)cc3)C[C@@H]21	2	/	1	-19*	-8	-5.4	-4.7
Cc1cccc(-c2ccc([C@H]3[C@H]4CN(S(=O)(=O)c5ccccc5C)CCCCN4[C@H]3CO)cc2)c1	-1	/	/	3	/	-2.8	?
CNC(=O)C[C@H]1CC[C@@H]2[C@@H](COc3ccc(NC(=O)Nc4ccc(F)c(F)c4)cc3C(=O)N2C)O1	3	/	0	-20*	/	/	?
Cc1ccc(F)cc1NC(=O)C12CC3CC(C1)CC(n1cnc([N+](=O)[O-])n1)(C3)C2	/	-21	-7	/	0	/	/
Cc1[nH]n(-c2ccccc2)c(=O)c1C(c1cccc([N+](=O)[O-])c1O)c1c(C)[nH]n(-c2ccccc2)c1=O	-5	-15	/	-10	-1	/	/
O=c1[nH]c2cc([N+](=O)[O-])ccc2c2ccccc12	-2	9	/	-13*	1	-2	?
O=C(O)CSc1nnc(-c2ccncc2)n1-c1ccc(Cl)cc1	/	/	/	/	-1	/	/
COc1cc(C#N)ccc1OCC(=O)Nc1cccc(S(=O)(=O)N2CCCC2)c1	2	7	-10	-26*	-3	/	-13
Cc1cc(C)cc(NS(=O)(=O)c2c(C(=O)N3CCCCCC3)c(C)n(C)c2C)c1	4	5	-2	-29*	-2	-5.3	-7.1
CCOc1ccc(OCc2ccc(C(=O)N3CCCC3)o2)cc1	5	3	18	-17*	-2	-7.6	-11
COc1cc(/C=N/NC(=O)c2cc(-c3ccco3)nc3ccccc23)cc(OC)c1O	-1	2	/	8	-3	/	/
Cc1c(Cl)cccc1NC(=O)CNc1ccccc1F	/	5	/	/	/	/	/
COc1ccc(S(=O)(=O)NCCC(=O)OCc2cc(=O)oc3cc(C)ccc23)cc1[N+](=O)[O-]	0	15	-2	12	1	/	/
